# Source: PubChem BioAssay (EPA / NIEHS)
# Where “and” joins values, the source holds several entries; their conditions need not be identical. Equal entries are not always repeated. The source holds several records for some structures; these can differ, active in one and inactive in another. Calls of active or inactive are those of the source. The calls were made as follows: active = hit-call score of the fitted dose curve at least 0.9, where 1 is the maximum; inactive = score below 0.9.
# Experiment: CCTE_Shafer_MEA_dev_network_spike_duration_std: CCTE's Neural Network Formation Assay for Standard Deviation of Network Spike Duration, Shafer Lab (AID 2284052);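 also: hits are decreases in network spike duration SD versus DMSO vehicle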
# How it was run: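 Network spike duration variability was collapsed across recordings on days 5, 7, 9 and 12 by trapezoidal area-under-curve and fitted downward against DMSO. Cultures were rat cortical neurons on PEI-coated MEA plates, dosed continuously from plating, refed with compound DIV 5/9.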
SMILES,AC50,outcome
CN(C)C(=S)SSC(=S)N(C)C,7.05 nM (active),–
CCCCOC(=O)c1ccccc1C(=O)OCCCC,–,inactive
CCNc1nc(Cl)nc(NC(C)C)n1,–,inactive
C=CCC1=C(C)C(OC(=O)C2C(C=C(C)C)C2(C)C)CC1=O (configuration not stated),–,inactive
C=CC1(C)OC(=O)N(c2cc(Cl)cc(Cl)c2)C1=O (configuration not stated),–,inactive
CCCCNC(=O)n1c(NC(=O)OC)nc2ccccc21,–,inactive
COc1ccc(C(c2ccc(OC)cc2)C(Cl)(Cl)Cl)cc1,1970 nM (active),–
COC(=O)N(OC)c1ccccc1COc1ccn(-c2ccc(Cl)cc2)n1,78.8 nM (active),inactive
CCOc1cc(Oc2ccc(C(F)(F)F)cc2Cl)ccc1[N+](=O)[O-],1130 nM (active),–
CO/C=C(/C(=O)OC)c1ccccc1Oc1cc(Oc2ccccc2C#N)ncn1,840 nM (active) and 974 nM (active),–
COP(N)(=O)SC (configuration not stated),–,inactive
Cc1ccc(-c2c(Cl)nc(C#N)n2S(=O)(=O)N(C)C)cc1,–,inactive
CC(C)(C)c1ccc(CSc2cnn(C(C)(C)C)c(=O)c2Cl)cc1,0.239 nM (active),–
COP(=S)(OC)Oc1nc(Cl)c(Cl)cc1Cl,–,inactive
CCCCNC(=O)OCC#CI,2.46 µM (active) and 1.09 µM (active),–
CCCCC(CC)COC(=O)c1ccccc1C(=O)OCC(CC)CCCC (configuration not stated),3050 nM (active),inactive
C=CCC1=C(C)[C@@H](OC(=O)[C@@H]2[C@@H](C=C(C)C)C2(C)C)CC1=O,–,inactive
N#Cc1nn(-c2c(Cl)cc(C(F)(F)F)cc2Cl)c(N)c1S(=O)C(F)(F)F (configuration not stated),–,inactive
Cc1c(F)c(F)c(COC(=O)C2C(/C=C(\Cl)C(F)(F)F)C2(C)C)c(F)c1F (configuration not stated),893 nM (active),–
CNC(=O)ON=CC(C)(C)SC,–,inactive
CCOC(=O)CC(SP(=S)(OC)OC)C(=O)OCC (configuration not stated),13300 nM (active),inactive

# Experiment: CCTE_Shafer_MEA_dev_per_network_spike_spike_number_mean: CCTE's Neural Network Formation Assay for Mean Number of Spikes in a Network Spike, Shafer Lab (AID 2284053);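 as to AC50: fitted as decrease in spikes per network spike relative to DMSO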
# How it was run: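 Mean spike count within each network spike, taken in a 0.05 s window at its peak, was recorded on days 5, 7, 9 and 12 and integrated as trapezoidal area under the curve. Rat cortical cultures on MEA plates received continuous compound from day 0, refreshed at medium changes on DIV 5 and 9.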
SMILES,AC50,outcome
CN(C)C(=S)SSC(=S)N(C)C,0.00976 µM (active),–
CCCCOC(=O)c1ccccc1C(=O)OCCCC,72.1 µM (active),–
CCNc1nc(Cl)nc(NC(C)C)n1,–,inactive
C=CCC1=C(C)C(OC(=O)C2C(C=C(C)C)C2(C)C)CC1=O (configuration not stated),24.5 µM (active),inactive
C=CC1(C)OC(=O)N(c2cc(Cl)cc(Cl)c2)C1=O (configuration not stated),–,inactive
CCCCNC(=O)n1c(NC(=O)OC)nc2ccccc21,15 µM (active),–
COc1ccc(C(c2ccc(OC)cc2)C(Cl)(Cl)Cl)cc1,9.95 µM (active),–
COC(=O)N(OC)c1ccccc1COc1ccn(-c2ccc(Cl)cc2)n1,82.2 nM (active) and 11 nM (active),–
CCOc1cc(Oc2ccc(C(F)(F)F)cc2Cl)ccc1[N+](=O)[O-],4.48 µM (active),–
CO/C=C(/C(=O)OC)c1ccccc1Oc1cc(Oc2ccccc2C#N)ncn1,1.49 µM (active) and 1.1 µM (active),–
COP(N)(=O)SC (configuration not stated),–,inactive
Cc1ccc(-c2c(Cl)nc(C#N)n2S(=O)(=O)N(C)C)cc1,14.4 µM (active),–
CC(C)(C)c1ccc(CSc2cnn(C(C)(C)C)c(=O)c2Cl)cc1,0.00169 µM (active),–
COP(=S)(OC)Oc1nc(Cl)c(Cl)cc1Cl,–,inactive
CCCCNC(=O)OCC#CI,2.76 µM (active) and 1.55 µM (active),–
CCCCC(CC)COC(=O)c1ccccc1C(=O)OCC(CC)CCCC (configuration not stated),6.42 µM (active) and 4.63 µM (active),inactive
C=CCC1=C(C)[C@@H](OC(=O)[C@@H]2[C@@H](C=C(C)C)C2(C)C)CC1=O,–,inactive
N#Cc1nn(-c2c(Cl)cc(C(F)(F)F)cc2Cl)c(N)c1S(=O)C(F)(F)F (configuration not stated),–,inactive
Cc1c(F)c(F)c(COC(=O)C2C(/C=C(\Cl)C(F)(F)F)C2(C)C)c(F)c1F (configuration not stated),1.98 µM (active),–
CNC(=O)ON=CC(C)(C)SC,0.549 µM (active),–
CCOC(=O)CC(SP(=S)(OC)OC)C(=O)OCC (configuration not stated),13 µM (active) and 8.1 µM (active),–
